Experimental data as given in the supplement of paper PMC8728848.
The full list was thinned out, with the strongest signals kept by preference.

Key:
Experiment in all cases: glycan array binding signal (z-score within array); higher = stronger binding
Conditions in all cases: glycan notation: IUPAC condensed, linker removed
[1] = target: GlcNAc(a1-4)Gal(b1-4)GlcNAc(b1-3)Gal(b1-4)[Fuc(a1-3)]GlcNAc(b1-3)Gal(b1-4)[Fuc(a1-3)]GlcNAc
How it was run: (§1)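 Arrays were curated from the Consortium for Functional Glycomics database, 3228 in total, and kept only where the protein sequence was available. Binding is expressed as a within-array Z-score. This score was averaged across arrays of the same protein sequence at different concentrations or buffers and across linkers, and negative values can be read as non-binding.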

[2] = target: GlcNAc(b1-3)Gal(b1-3)GalNAc
How it was run: as §1

[3] = target: GlcNAc(b1-3)Gal(b1-4)Glc
How it was run: as §1

[4] = target: GlcNAc(b1-3)Gal(b1-4)GlcNAc(b1-6)[Gal(b1-3)]GalNAc
How it was run: as §1

[5] = target: Kdn(a2-3)Gal(b1-3)GalNAc
How it was run: as §1

[6] = target: Man(a1-2)Man(a1-2)Man(a1-3)Man
How it was run: as §1

[7] = target: Man(a1-2)Man(a1-3)[Man(a1-2)Man(a1-6)]Man(a1-6)[Man(a1-2)Man(a1-2)Man(a1-3)]Man
How it was run: as §1

[8] = target: Man(a1-3)[Man(a1-6)]Man
How it was run: as §1

[9] = target: Man(a1-3)[Man(a1-6)]Man(a1-6)[Man(a1-2)Man(a1-3)]Man(b1-4)GlcNAc(b1-4)GlcNAc
How it was run: as §1

[10] = target: Man(a1-6)Man
How it was run: as §1

[11] = target: Neu5Ac(a2-3)Gal(b1-3)GalNAc(b1-3)Gal(a1-4)Gal(b1-4)Glc
How it was run: as §1

[12] = target: Neu5Ac(a2-3)Gal(b1-4)GlcNAc(b1-2)Man
How it was run: as §1

[13] = target: Neu5Ac(a2-3)Gal(b1-4)GlcNAc(b1-3)Gal
How it was run: as §1

[14] = target: Neu5Ac(a2-3)Gal(b1-4)GlcNAc(b1-3)Gal(b1-4)GlcNAc(b1-3)Gal(b1-4)GlcNAc
How it was run: as §1

[15] = target: Neu5Ac(a2-3)Gal(b1-4)GlcNAc(b1-3)Gal(b1-4)[Fuc(a1-3)]GlcNAc
How it was run: as §1

[16] = target: Neu5Ac(a2-3)Gal(b1-4)GlcNAc(b1-6)[Neu5Ac(a2-3)Gal(b1-3)]GalNAc
How it was run: as §1

[17] = target: Neu5Ac(a2-6)Gal(b1-3)GlcNAc(b1-3)[Gal(b1-4)GlcNAc(b1-6)]Gal(b1-4)Glc
How it was run: as §1

[18] = target: Neu5Ac(a2-6)Gal(b1-4)Glc
How it was run: as §1

[19] = target: Neu5Ac(a2-6)Gal(b1-4)GlcNAc(b1-2)Man(a1-3)[Gal(b1-4)GlcNAc(b1-2)Man(a1-6)]Man(b1-4)GlcNAc(b1-4)GlcNAc
How it was run: as §1

[20] = target: Neu5Ac(a2-6)Gal(b1-4)GlcNAc(b1-2)Man(a1-3)[Man(a1-6)]Man(b1-4)GlcNAc(b1-4)GlcNAc
How it was run: as §1

[21] = target: Neu5Ac(a2-6)Gal(b1-4)GlcNAc(b1-3)Gal(b1-4)GlcNAc(b1-3)GalNAc
How it was run: as §1

[22] = target: Neu5Ac(a2-6)Gal(b1-4)GlcNAc(b1-6)GalNAc
How it was run: as §1

[23] = target: Neu5Ac(a2-8)Neu5Ac(a2-8)Neu5Ac(a2-3)[Gal(b1-3)GalNAc(b1-4)]Gal(b1-4)Glc
How it was run: as §1

[24] = target: Neu5Ac(a2-8)Neu5Gc(a2-3)Gal(b1-4)GlcNAc
How it was run: as §1

[25] = target: Neu5Gc(a2-6)Gal(b1-4)GlcNAc
How it was run: as §1

B1: LngA (Escherichia coli) (protein)
chain: MLSVYNRTQKFKAEARKKIAKYHELRKQRGMSLLEVIIVLGIIGTIAAGVVILAQRAFDSRAVTDLVTNTNTVRVRMKDAYQRDGKYPDFVDPLSLTANTIKTDTSGIPAAQLVQLGKITPDEVRNNISGDFIAIGGALTSNGAQVKKGFAIELNGLSQEQCRSILGQVGNNWEYVAIGTSASGSYAMTATGVDMSVAASTTVLRSLGNNGQTTLTADKILSTCTAQVNSITLGSR
glycan array binding signal (z-score) [1]: 0.38 | glycan array binding signal (z-score) [2]: 0.147 | glycan array binding signal (z-score) [3]: -0.256 | glycan array binding signal (z-score) [4]: -0.006 | glycan array binding signal (z-score) [5]: -0.202 | glycan array binding signal (z-score) [6]: -0.556 | glycan array binding signal (z-score) [7]: -0.506 | glycan array binding signal (z-score) [8]: -0.411 | glycan array binding signal (z-score) [9]: -0.239 | glycan array binding signal (z-score) [10]: 3.82 | glycan array binding signal (z-score) [11]: -0.375 | glycan array binding signal (z-score) [12]: 3.6 | glycan array binding signal (z-score) [13]: -0.531 | glycan array binding signal (z-score) [14]: -0.508 | glycan array binding signal (z-score) [15]: 2.73 | glycan array binding signal (z-score) [16]: -0.439 | glycan array binding signal (z-score) [17]: -0.533 | glycan array binding signal (z-score) [18]: -0.2 | glycan array binding signal (z-score) [19]: -0.321 | glycan array binding signal (z-score) [20]: -0.28 | glycan array binding signal (z-score) [21]: -0.361 | glycan array binding signal (z-score) [22]: 2.77 | glycan array binding signal (z-score) [23]: -0.06 | glycan array binding signal (z-score) [24]: -0.319 | glycan array binding signal (z-score) [25]: -0.433
